Reference: PubChem BioAssay (NCI)
Compounds without any hit were thinned out: in the full panel of roughly 79,000, 15% have a hit. Values without a mark were called inactive. Activity calls are given as the source filed them. Rule as the data show it: active = growth inhibition above about 70%; inactive = the rest.

Key:
[1] = NCI Yeast Anticancer Drug Screen. Data for the rad50 strain (AID 155);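 also: 0% = growth of vehicle-only cultures of the same strain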; conditions: S. cerevisiae rad50 strain growth inhibition, stronger effect = higher value
Method in brief: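 Compounds were tested on a yeast strain with an engineered DNA damage repair alteration; the reported value is growth inhibition normalised to vehicle treatment.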

[2] = NCI Yeast Anticancer Drug Screen. Data for the mec2-1 strain (AID 157); conditions: S. cerevisiae mec2-1 strain, stronger effect = higher value
Method in brief: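 mec2-1 yeast strain, carrying an alteration in DNA damage repair or cell cycle control, was exposed to compounds; growth inhibition was measured relative to vehicle-treated controls.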

[3] = NCI Yeast Anticancer Drug Screen. Data for the sgs1 mgt1 strain (AID 161);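 also: 0% = growth of cultures given vehicle only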; conditions: S. cerevisiae sgs1 mgt1 strain, stronger effect = higher value
Method in brief: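 This yeast growth screen uses a strain with defined DNA-repair lesions; compound-treated growth is compared with vehicle-treated growth.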

[4] = NCI Yeast Anticancer Drug Screen. Data for the cln2 rad14 strain (AID 165);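 also: 0% = growth equal to vehicle treated cultures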; conditions: S. cerevisiae cln2 rad14 strain, stronger effect = higher value
Method in brief: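 Yeast carrying cln2 and rad14 alterations (cell cycle control and DNA damage repair) were exposed to compounds. Growth inhibition was measured against vehicle-treated controls.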

[5] = NCI Yeast Anticancer Drug Screen. Data for the bub3 strain (AID 167); conditions: S. cerevisiae bub3 mutant strain, stronger effect = higher value
Method in brief: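 Growth of a checkpoint-deficient yeast mutant is measured after compound exposure. Values represent inhibition relative to vehicle.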

[6] = NCI Yeast Anticancer Drug Screen. Data for the mlh1 rad18 strain (AID 175); conditions: S. cerevisiae mlh1 rad18 strain growth inhibition, stronger effect = higher value
Method in brief: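 Growth inhibition of the yeast strain was measured after compound exposure and expressed relative to vehicle-treated controls. The strain carries defined defects in DNA damage repair.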

[7] = at 5.0 µM (retest, dose inferred, filed as 0.5)
[8] = at 50.0 µM (retest, dose inferred, filed as 5.0)

| SMILES | growth inhibition [1, 7] [%] | growth inhibition [1, 8] | growth inhibition ([1]; at 50.0 µM) | growth inhibition [2, 7] [%] | growth inhibition [2, 8] | growth inhibition ([2]; at 50.0 µM) | growth inhibition [3, 7] [%] | growth inhibition [3, 8] | growth inhibition ([3]; at 50.0 µM) | growth inhibition [4, 7] [%] | growth inhibition [4, 8] | growth inhibition ([4]; at 50.0 µM) | growth inhibition [5, 7] [%] | growth inhibition [5, 8] | growth inhibition ([5]; at 50.0 µM) | growth inhibition [6, 7] [%] | growth inhibition [6, 8] | growth inhibition ([6]; at 50.0 µM) |
| --- | --- | --- | --- | --- | --- | --- | --- | --- | --- | --- | --- | --- | --- | --- | --- | --- | --- | --- |
| CCCCC#CC(=O)OCCC | -1 | 2% | 26.6% | 0 | 2% | 15.8% | 2 | 2% | 22.4% | -1 | -1% | 85.5% (active) | 1 | 0% | -22.4% | -2 | -1% | -9.75% |
| COc1cccc(C2CC(C)(O)Oc3cc4c(cc32)OCO4)c1 (configuration not stated) | 4 | 36% | 33.8% | 5 | 16% | 50.7% | -12 | 9% | 29.4% | 8 | 44% | 54.6% | 2 | 57% | 46.4% | -14 | 38% | 53% |
| O=C1/C(=C/c2ccc(Cl)cc2)CCC/C1=C\c1ccc(O)c(CN2CCCCC2)c1 | 31 | 52% | 2.4% | 2 | 17% | 1.75% | 7 | 20% | 69% | 7 | 24% | 51.9% | -48 | 17% | 72.3% (active) | 16 | 20% | 90.6% (active) |
| Cc1ccc(NC(=S)SCc2ccc(Cl)cc2)cc1Br | 48 | 99% (active) | 90.5% (active) | 25 | 99% (active) | 93.2% (active) | 64 | 100% (active) | 91% (active) | 48 | 99% (active) | 89.9% (active) | 65 | 99% (active) | 92.3% (active) | 38 | 99% (active) | 90.8% (active) |
